# Results published in PubChem BioAssay (Tox21).
# Results filed as inconclusive are left out. Entries that show only a call come without a potency. Unmarked numbers belong to inactive results. Calls of active or inactive are those of the source. The call rests on the fitted dose curve; in most records, active means well fitted cell-killing curve with a large enough effect in the repeat runs; inconclusive means weak or mixed curves, or effect the other way; inactive means flat fitted curve, though single readings scatter.
# Experiment: cAMP Responsive Elements (CRE) small molecule antagonists, cell-based qHTS assay: qHTS cell viability counter screen (AID 2060913); further: nearly all actives have a fitted effect of over 40% in size
# Conditions: CRE-bla HEK293T viability, CellTiter-Glo luminescence, 5 h; series mostly up to 92.4 µM
# Procedure, shortened: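 Cytotoxicity read in the same wells as the CRE-bla HEK293T antagonist assay: after 3 h compound with 0.25 uM NKH477 final and 2 h beta-lactamase substrate, CellTiter-Glo luminescence measured.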
# Potency means the concentration at half of the fitted maximal effect.
SMILES,Potency,"viability change, negative = cytotoxic"
Cc1ccc(O)cc1,inactive,–
C=C(C)C(=O)OCCOC(=O)CC(C)=O,inactive,–
CCCC(=O)Nc1ccc(OCC(O)CNC(C)C)c(C(C)=O)c1 (stereo not given),inactive,–
COc1c(N2CCNC(C)C2)c(F)cc2c(=O)c(C(=O)O)cn(C3CC3)c12 (stereo not given),inactive,–
CN(C)CCOC(c1ccccc1)c1ccccc1 (tested in a mixture with another compound),inactive,–
NCC(=O)O,–,-2.51% [at 18.9 µM]
Clc1nc2ccccc2nc1Cl,inactive,–
NCCCC(N)(C(=O)O)C(F)F (stereo not given),inactive,–
O=C(O)c1c2ccccc2cc2ccccc12,inactive,–
Cn1c(N)nc2nc[nH]c2c1=O,inactive,–
CCCOC(=O)c1ccc(N)cc1,inactive,–
CCC(CO)(CO)COCC(CC)(CO)CO,inactive,–
CCCCCCOC(=O)CC,inactive,–
Cc1ccc(S(=O)(=O)NC(=O)NN2CC3CCCC3C2)cc1 (stereo not given),inactive,–
CC(=O)N1CCN(c2ccc(OC[C@H]3CO[C@](Cn4ccnc4)(c4ccc(Cl)cc4Cl)O3)cc2)CC1,54.5 µM (active),–
CCOC(=O)CC(C(C)=O)C(C)=O,inactive,–
CCCCNc1ccccc1,inactive,–
CCN(CCC#N)c1ccc(N=Nc2c(Cl)cc([N+](=O)[O-])cc2Cl)cc1,inactive,–
CCN(CC)CCN,inactive,–
Cc1cc(N)no1,inactive,–

SMILES,Potency,"viability change, negative = cytotoxic"
CCN1CN(CC)CN(CC)C1,inactive,–
CC(C)C[C@H](NC(=O)[C@H](Cc1ccccc1)NC(=O)c1cnccn1)B(O)O,inactive,–
Cc1ccc(S(=O)(=O)NC(=O)NC2CCCC2)cc1,inactive,–
Brc1ccccn1,inactive,–
CCCCC/C(=C\c1ccccc1)CO,inactive,–
Nc1ccn([C@@H]2O[C@H](CO)[C@@H](O)C2O)c(=O)n1 (stereo not given in full),inactive,–
COC(C)(C)OC,inactive,–
CC(CC(=O)O)CC(C)(C)C (stereo not given),inactive,–
CC(C)=CCOC(=O)c1ccccc1,inactive,–
CC(C)(C)c1ccc(C(=O)O)cc1,inactive,–
c1cc2c3c(c1)ccc1cccc(c13)C2,inactive,–
Nc1nc2ccc([N+](=O)[O-])cc2s1,inactive,–
CCOC(=O)CCC(=O)OCC,inactive,–
CC(C)(O)c1ccc(C(C)(C)O)cc1,inactive,–
Cc1c(Cn2ccnc2)c2ccccc2n1CCC(=O)O,inactive,–
CC(C)c1cccc(C(C)C)c1N1C(=O)c2ccc(O)cc2C1=O,61.1 µM (active),–
O=C1OCCN1/N=C/c1ccc([N+](=O)[O-])o1,inactive,–
COc1ccc2cc3[n+](cc2c1OC)CCc1cc2c(cc1-3)OCO2,inactive,–
COC(=O)Nc1nc2ccc(C(=O)c3ccccc3)cc2[nH]1,inactive,–
CCn1cc(C(=O)O)c(=O)c2ccc(C)nc21,inactive,–
